This assay has as its target T1, CRBN, Q96SW2.
T1 chain: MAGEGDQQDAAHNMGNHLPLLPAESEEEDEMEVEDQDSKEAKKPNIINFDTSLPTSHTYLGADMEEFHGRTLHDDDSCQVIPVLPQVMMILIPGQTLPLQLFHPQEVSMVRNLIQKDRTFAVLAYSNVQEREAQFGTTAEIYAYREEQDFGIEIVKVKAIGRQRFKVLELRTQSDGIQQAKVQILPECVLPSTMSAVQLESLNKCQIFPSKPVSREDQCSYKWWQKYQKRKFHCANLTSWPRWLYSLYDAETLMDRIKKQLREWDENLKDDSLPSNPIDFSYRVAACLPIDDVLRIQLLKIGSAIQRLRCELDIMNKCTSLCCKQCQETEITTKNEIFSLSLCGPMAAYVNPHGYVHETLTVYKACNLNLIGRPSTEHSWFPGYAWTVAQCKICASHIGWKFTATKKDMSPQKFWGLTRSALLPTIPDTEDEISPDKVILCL
The assay can be described thus: log2 fold change of degron read counts, EGFP-low vs EGFP+ sorted cells (limma voom), compound-induced degradation; higher = more compound-induced degradation of the degron-EGFP fusion; degrons are variants of IKZF1/3 zinc finger 2; compound dose not given here. To be noted: Jurkat, 18 h.

[1] abbreviates: compound: compound 19 (5-tert-butyl-thalidomide).
[2] abbreviates: compound: compound 22 (5-morpholino-thalidomide).
The mark [3] stands for this setting: compound: compound 33 (diphenyl IMiD analogue).

In all, about 8,300 sequences were measured (“log2 fold change of degron read counts, EGFP-low vs EGFP+ sorted cells (limma voom), compound-induced degradation”: median about -1.1, highest 2% from about 3.2 on). The entries come from a sample that favours the highest values as a whole.
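Note: pooled lentiviral library of zinc finger degron-EGFP fusions in mCherry-positive Jurkat cells, FACS-sorted after compound exposure, with degron abundance counted by next-generation sequencing.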

B1: 46F_47H_49P_50Q_52G_53A_54W_55F_67L_, Q9UKT9 (peptide)
chain: FHCPQCGAWFTQKGNLLRHIKL
In the case of B1, the “log2 fold change of degron read counts” value under setting [1] was -1.82, the “log2 fold change of degron read counts” value under setting [2] was -2.04, the “log2 fold change of degron read counts” value under setting [3] was -1.61 and the “log2 fold change of degron read counts” value (compound: thalidomide) was -2.14.

B2: 46F_47L_49D_50I_52G_53A_54E_55F_67L_, Q9UKT9 (peptide)
chain: FLCDICGAEFTQKGNLLRHIKL
As to B2, the “log2 fold change of degron read counts” value under setting [1] is -0.631, the “log2 fold change of degron read counts” value under setting [2] was -2.41, the “log2 fold change of degron read counts” value under setting [3] is -1.1 and the “log2 fold change of degron read counts” value (compound: thalidomide) was -0.617.

B3: 46F_47D_49D_50Q_52G_53A_54Y_55F_67L_, Q9UKT9 (peptide)
chain: FDCDQCGAYFTQKGNLLRHIKL
For the sequence B3, the “log2 fold change of degron read counts” value by setting is: under setting [1], -2.22; under setting [2], -2.78; under setting [3], -2.57; (compound: thalidomide) -2.51.

B4: 46F_47W_49P_50I_52G_53A_54N_55F_67L_, Q9UKT9 (peptide)
chain: FWCPICGANFTQKGNLLRHIKL
Consider B4, for which the “log2 fold change of degron read counts” value is, setting by setting: under setting [1], 2.99; under setting [2], 3.64; under setting [3], 1.91; (compound: thalidomide) 1.51.

B5: 46F_47A_49P_50I_52G_53A_54N_55F_67L_, Q9UKT9 (peptide)
chain: FACPICGANFTQKGNLLRHIKL
For the sequence B5, the “log2 fold change of degron read counts” value reads like this: under setting [1], 3.04; under setting [2], 1.85; under setting [3], 1.61; (compound: thalidomide) 1.07.

B6: 46F_47I_49P_50I_52G_53A_54N_55F_67L_, Q9UKT9 (peptide)
chain: FICPICGANFTQKGNLLRHIKL
B6: the “log2 fold change of degron read counts” value under setting [1] is -0.552, the “log2 fold change of degron read counts” value under setting [2] turned out to be 2.74, the “log2 fold change of degron read counts” value under setting [3] turned out to be 2.01 and the “log2 fold change of degron read counts” value (compound: thalidomide) was found to be 2.63.

B7: 46L_47T_49E_50I_52G_53F_54G_55C_67L_, Q9UKT9 (peptide)
chain: LTCEICGFGCTQKGNLLRHIKL
Regarding B7, the “log2 fold change of degron read counts” value is 0.777 under setting [1], 1.03 under setting [2], 0.337 under setting [3] and 1.18 (compound: thalidomide).

B8: 46F_47H_49P_50I_52G_53A_54Y_55F_67L_, Q9UKT9 (peptide)
chain: FHCPICGAYFTQKGNLLRHIKL
Consider B8, for which the “log2 fold change of degron read counts” value under setting [1] came to 2.3, the “log2 fold change of degron read counts” value under setting [2] came out at 1.96, the “log2 fold change of degron read counts” value under setting [3] came to 1.93 and the “log2 fold change of degron read counts” value (compound: thalidomide) amounted to 0.872.

B9: 46F_47N_49N_50Q_52G_53H_54K_55F_67L_, Q9UKT9 (peptide)
chain: FNCNQCGHKFTQKGNLLRHIKL
For B9, the “log2 fold change of degron read counts” value is, setting by setting: under setting [1], -2.94; under setting [2], -2.21; under setting [3], -2.62; (compound: thalidomide) -2.32.

B10: 46F_47T_49D_50V_52G_53A_54L_55F_67L_, Q9UKT9 (peptide)
chain: FTCDVCGALFTQKGNLLRHIKL
Take B10: the “log2 fold change of degron read counts” value by setting is: under setting [1], -1.7; under setting [2], -2.19; under setting [3], -1.1; (compound: thalidomide) -1.72.

B11: 46F_47K_49E_50V_52G_53A_54A_55F_67L_, Q9UKT9 (peptide)
chain: FKCEVCGAAFTQKGNLLRHIKL
In the case of B11, the “log2 fold change of degron read counts” value is, setting by setting: under setting [1], 2.13; under setting [2], -0.688; under setting [3], -1.68; (compound: thalidomide) 0.479.

B12: 46F_47T_49E_50V_52G_53A_54A_55F_67L_, Q9UKT9 (peptide)
chain: FTCEVCGAAFTQKGNLLRHIKL
As for B12, the “log2 fold change of degron read counts” value runs as follows: under setting [1], 2.8; under setting [2], 3.24; under setting [3], 2.06; (compound: thalidomide) 3.05.

B13: 46F_47S_49E_50V_52G_53A_54A_55F_67L_, Q9UKT9 (peptide)
chain: FSCEVCGAAFTQKGNLLRHIKL
On to B13, for which the “log2 fold change of degron read counts” value is 3.6 under setting [1], 3.21 under setting [2], 2.57 under setting [3] and 2.01 (compound: thalidomide).

B14: 46F_47D_49E_50V_52G_53A_54A_55F_67L_, Q9UKT9 (peptide)
chain: FDCEVCGAAFTQKGNLLRHIKL
On to B14, for which the “log2 fold change of degron read counts” value reads like this: under setting [1], 2.09; under setting [2], 0.14; under setting [3], 0.426; (compound: thalidomide) 1.14.

B15: 46F_47T_49P_50V_52G_53A_54A_55F_67L_, Q9UKT9 (peptide)
chain: FTCPVCGAAFTQKGNLLRHIKL
As to B15, the “log2 fold change of degron read counts” value amounted to 2.3 under setting [1], 3.11 under setting [2], 2.78 under setting [3] and 3 (compound: thalidomide).

B16: 46F_47T_49N_50V_52G_53A_54A_55F_67L_, Q9UKT9 (peptide)
chain: FTCNVCGAAFTQKGNLLRHIKL
With B16, the “log2 fold change of degron read counts” value is, setting by setting: under setting [1], 0.179; under setting [2], 1.08; under setting [3], 1.44; (compound: thalidomide) 1.29.

B17: 46L_47T_49P_50I_52G_53F_54P_55C_67L_, Q9UKT9 (peptide)
chain: LTCPICGFPCTQKGNLLRHIKL
Consider B17, for which the “log2 fold change of degron read counts” value runs as follows: under setting [1], 0.155; under setting [2], 1.3; under setting [3], 1.14; (compound: thalidomide) 1.64.

B18: 46F_47D_49P_50I_52G_53H_54E_55F_67L_, Q9UKT9 (peptide)
chain: FDCPICGHEFTQKGNLLRHIKL
Take B18: the “log2 fold change of degron read counts” value is -3 under setting [1], -2.96 under setting [2], -2.14 under setting [3] and -2.07 (compound: thalidomide).

B19: 46F_47V_49N_50Q_52G_53H_54V_55F_67L_, Q9UKT9 (peptide)
chain: FVCNQCGHVFTQKGNLLRHIKL
For the sequence B19, the “log2 fold change of degron read counts” value runs as follows: under setting [1], -2.66; under setting [2], -3.07; under setting [3], -2.27; (compound: thalidomide) -2.93.

B20: 46F_47M_49E_50I_52G_53R_54F_55F_67L_, Q9UKT9 (peptide)
chain: FMCEICGRFFTQKGNLLRHIKL
In the case of B20, the “log2 fold change of degron read counts” value was -2.5 under setting [1], -2.11 under setting [2], -1 under setting [3] and -1.98 (compound: thalidomide).

B21: 46F_47S_49D_50V_52G_53A_54M_55F_67L_, Q9UKT9 (peptide)
chain: FSCDVCGAMFTQKGNLLRHIKL
Regarding B21, the “log2 fold change of degron read counts” value runs as follows: under setting [1], 0.106; under setting [2], -0.592; under setting [3], -0.74; (compound: thalidomide) -1.71.

B22: 46F_47I_49D_50I_52G_53A_54A_55F_67L_, Q9UKT9 (peptide)
chain: FICDICGAAFTQKGNLLRHIKL
Take B22: the “log2 fold change of degron read counts” value was -0.22 under setting [1], 2.29 under setting [2], 1.39 under setting [3] and 1.5 (compound: thalidomide).

B23: 46F_47Q_49D_50I_52G_53A_54A_55F_67L_, Q9UKT9 (peptide)
chain: FQCDICGAAFTQKGNLLRHIKL
Take B23: the “log2 fold change of degron read counts” value by setting is: under setting [1], 1.74; under setting [2], 2.51; under setting [3], 0.983; (compound: thalidomide) 3.01.

B24: 46F_47V_49D_50I_52G_53A_54A_55F_67L_, Q9UKT9 (peptide)
chain: FVCDICGAAFTQKGNLLRHIKL
With B24, the “log2 fold change of degron read counts” value amounted to 0.447 under setting [1], 2.48 under setting [2], 1.33 under setting [3] and 1.87 (compound: thalidomide).

B25: 46F_47R_49D_50I_52G_53A_54A_55F_67L_, Q9UKT9 (peptide)
chain: FRCDICGAAFTQKGNLLRHIKL
Turning to B25, the “log2 fold change of degron read counts” value by setting is: under setting [1], 1.51; under setting [2], 1.47; under setting [3], 2.34; (compound: thalidomide) 1.21.

B26: 46F_47M_49D_50I_52G_53A_54A_55F_67L_, Q9UKT9 (peptide)
chain: FMCDICGAAFTQKGNLLRHIKL
Consider B26, for which the “log2 fold change of degron read counts” value is, setting by setting: under setting [1], 0.96; under setting [2], 1.45; under setting [3], 2.6; (compound: thalidomide) 0.343.

B27: 46F_47C_49D_50I_52G_53A_54A_55F_67L_, Q9UKT9 (peptide)
chain: FCCDICGAAFTQKGNLLRHIKL
Turning to B27, the “log2 fold change of degron read counts” value under setting [1] stood at 2.88, the “log2 fold change of degron read counts” value under setting [2] was 2.17, the “log2 fold change of degron read counts” value under setting [3] worked out at 0.975 and the “log2 fold change of degron read counts” value (compound: thalidomide) worked out at 0.534.

B28: 46F_47A_49D_50I_52G_53A_54A_55F_67L_, Q9UKT9 (peptide)
chain: FACDICGAAFTQKGNLLRHIKL
For B28, the “log2 fold change of degron read counts” value is 3.42 under setting [1], 2.04 under setting [2], -0.474 under setting [3] and -0.517 (compound: thalidomide).

B29: 46F_47Y_49D_50I_52G_53A_54A_55F_67L_, Q9UKT9 (peptide)
chain: FYCDICGAAFTQKGNLLRHIKL
For the sequence B29, the “log2 fold change of degron read counts” value under setting [1] came out at 3.37, the “log2 fold change of degron read counts” value under setting [2] was 3.23, the “log2 fold change of degron read counts” value under setting [3] is 2.4 and the “log2 fold change of degron read counts” value (compound: thalidomide) is -0.554.

B30: 46F_47W_49D_50I_52G_53A_54A_55F_67L_, Q9UKT9 (peptide)
chain: FWCDICGAAFTQKGNLLRHIKL
On to B30, for which the “log2 fold change of degron read counts” value under setting [1] turned out to be 3.12, the “log2 fold change of degron read counts” value under setting [2] came to 3.67, the “log2 fold change of degron read counts” value under setting [3] turned out to be 1.49 and the “log2 fold change of degron read counts” value (compound: thalidomide) is -0.516.
